Compound activity as filed in PubChem BioAssay.
Sampled rows, rich in hits. Any-hit rate of the full collection: about 18%.
IL-1B inflam inh – blocks inflammasome-driven IL-1 beta release; THP-1 LPS/ATP IL-1B secretion, AlphaLISA, 16 h; stronger effect = lower value; activity change, % at 57.5 µM; hit rate 4.7% among 360,000; AID 743279; in the data active = activity change below about -50%; inconclusive = mostly about -30% to -49%
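THP-1 cells pretreated 1 hr with compounds (up to 57.5 uM final), then stimulated with LPS (250 ng/mL final) plus ATP (1.25 mM final); secreted IL-1B measured by AlphaLISA after 16 hr, decreased signal indicating inhibition.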
Gal4-VP16 FLuc – counter-screen for ROR gamma inhibitors: Gal4-VP16 reporter; Drosophila S2 Gal4-VP16 UAS-luciferase, luminescence, 20 h; Potency, µM (titrated, usually from 53.6 µM), for inactives: top-dose activity, negative = inhibition, most hits filed as inhibitors; hit rate 3.5% among 310,000; AID 2546;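 also: Gal4-VP16 expression switched on by copper sulfate through the metallothionein promoter; potency is read from the fitted curve at half-maximal effect; nearly all actives have a fitted effect of over 50% in size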
TDP1 cell CPT – growth inhibition of DT40 Tdp1-/-;hTDP1 cells with camptothecin (screen for TDP1 inhibitors). chicken DT40 Tdp1-/-;hTDP1 cells + 20 nM CPT, ATP luminescence, 48 h. AID 686979. hit rate 12% among 420,000. Potency, µM (doses to about 46.2 µM), for inactives: at the top dose activity change, negative = growth inhibition, hits mostly inhibitors; also: potency is read from the fitted curve at half-maximal effect; nearly all actives have a fitted effect of over 55% in size
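Chicken DT40 Tdp1-/- cells complemented with human TDP1, 400 cells/well, exposed to compounds plus 20 nM camptothecin for at least 48 h at 37 C; viability read as ATP content by CellTiter-Glo luminescence.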
LDHA block – inhibitors of human lactate dehydrogenase A. P00338. hit rate 0.15% among 480,000. purified LDHA, NADH/diaphorase-resazurin fluorescence; stronger effect = lower value. activity change, % (values are at about 110 or 230 µM); in the data active = activity change below about -30%; inconclusive = mostly about -25% to -30%;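 also: plate controls were DMSO wells for no effect and wells without enzyme for full effect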
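LDH5 2 nM; NADH 0.06 mM, pyruvate 0.2 mM; 200 mM Tris pH 7.4, EDTA, Tween-20; 5 min RT. Detection: diaphorase 0.133 mg/mL + resazurin 37 µM, fluorescence ex540/em590 at 0 and 20 min; normalized to enzyme-free and DMSO wells.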
DT40 TDP1 no CPT – qHTS for Inhibitors of human tyrosyl-DNA phosphodiesterase 1 (TDP1): qHTS in cells in absence of CPT; DT40 Tdp1-/- hTDP1 cells, no CPT, ATP luminescence, 48 h; Potency, µM (series often up to 46.2 µM), for the others: at the highest dose activity change, negative = growth inhibition, usual class: inhibitors; hit rate 15% among 420,000; AID 686978, 2013; also: potency is read from the fitted curve at half-maximal effect; nearly all actives have a fitted effect of over 55% in size
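Chicken DT40 Tdp1-/- cells stably complemented with human TDP1 were seeded at 400 cells/well with DMSO in place of 20 nM camptothecin. After compound pinning, cells grew at least 48 hr at 37 °C; viability read by CellTiter-Glo luminescence.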
RORgamma inh – inhibitors of mouse ROR gamma transcriptional activity | AID 2551 | P51450 | Drosophila S2 Gal4-RORgamma UAS-luciferase reporter, 20 h | Potency, µM (top dose mostly 53.6 µM), for the others: top-dose activity change, negative = inhibition, most hits filed as inhibitors | hit rate 5.4% among 310,000; also: potency is read from the fitted curve at half-maximal effect; nearly all actives have a fitted effect of over 60% in size
Target sequence (P51450 whole entry, looked up, the tested form may be a part): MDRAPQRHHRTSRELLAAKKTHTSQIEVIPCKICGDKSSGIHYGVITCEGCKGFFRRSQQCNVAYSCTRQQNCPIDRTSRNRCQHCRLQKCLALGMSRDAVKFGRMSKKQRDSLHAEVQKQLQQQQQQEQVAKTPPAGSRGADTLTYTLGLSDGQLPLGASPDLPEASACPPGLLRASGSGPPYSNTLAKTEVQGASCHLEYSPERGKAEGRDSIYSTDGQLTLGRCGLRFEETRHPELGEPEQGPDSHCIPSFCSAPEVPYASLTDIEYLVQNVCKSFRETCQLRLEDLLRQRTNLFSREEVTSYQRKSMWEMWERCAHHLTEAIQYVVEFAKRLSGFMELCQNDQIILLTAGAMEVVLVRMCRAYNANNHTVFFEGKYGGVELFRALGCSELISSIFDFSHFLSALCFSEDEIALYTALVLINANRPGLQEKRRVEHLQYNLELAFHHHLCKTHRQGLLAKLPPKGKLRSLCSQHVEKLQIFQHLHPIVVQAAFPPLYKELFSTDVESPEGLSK
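Schneider cells (Drosophila), stable Gal4 DBD–ROR gamma + UAS-luc; 1 hr cmpd preincubation; Cu2+ induction 700 uM final; 20 hr ambient; luminescence.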
Numbers without * were called inactive; ? = inconclusive; · = no result given; [ ] = dose if it differs, or a comment. Unless noted, calls follow the shape of the dose curve; as a rule, active = well fitted curve in the direction sought with a large enough effect; inconclusive = small, poorly fitted or top-dose-only effect, or another doubt; inactive = no such curve, though single readings can be large; an effect the other way counts as inactive or inconclusive. Unless noted, % is scaled to controls: 0 for no effect and ±100 for the full control effect.

SMILES	IL-1B inflam inh	Gal4-VP16 FLuc	TDP1 cell CPT	LDHA block	DT40 TDP1 no CPT	RORgamma inh
Fc1ccccc1NC(=S)NCCc1cccc(Cl)c1	-88.2*	10µM*	8.2µM*	-0.9	7.31µM*	7.08µM*
COc1ccc(CN2CCN(C(=O)c3cccs3)CC2)cc1	-87.0*	-2.4%	-6.6%	-19.6	-18.9%	6.7%
CCOC(=O)c1ccc(NC(=S)N(CCCN2CCCC(C)C2)Cc2cccs2)cc1 (stereo unspecified)	-80.6*	-13.0%	?	-2.8	25.9µM*	?
COc1cccc(-c2ccc3nnc(SCC(=O)N4CCCC4)n3n2)c1	?	·	?	0.1	?	·
CCOC(=O)c1c(C)nc2c(c1-c1cc(OC)ccc1OC)C(=O)c1ccccc1-2	0.0	2.7%[0.365 µM]	?	0.0	-22.0%	8.6%
Cc1ccccc1CNC(=O)Nc1ccc2c(c1)N(C)C(=O)c1ccccc1S2	·	·	16.4µM*	1.0	16.4µM*	·
COc1cc(/C=N/n2c(-c3ccc4c(c3)NC(=O)CO4)csc2=Nc2cccc(C)c2)ccc1O	?	?	13µM*	3.1	?	?
O=C(NC1CC1)C1=C[C@H](c2csc3ccccc23)C[C@H](OCCCCO)O1	-7.4	-8.8%	-17.6%	0.3	-23.4%	36.0%
Cc1ccc(C2=C(O)C(=O)N(Cc3ccccc3)C2c2cccc(F)c2)cc1 (stereo unspecified)	·	·	·	-2.4	·	·
CC(C)(C)NC(=O)C(c1ccc(C(F)(F)F)cc1)n1c(=O)c(-c2ccco2)nc2ccccc21 (stereo unspecified)	26.6	·	16.4µM*	2.3	18.4µM*	·
CN(C)CCN(C(=O)/C=C/c1cccs1)c1nc2ccc(Br)cc2s1	23.1	-17.8%	?	-7.2	?	-31.6%
CCc1nc2ccc(C(=O)NCCCn3ccnc3)cn2c1N(C)Cc1cccs1	-24.0	·	?	2.0	?	·
CNCCNC[C@H](Cc1cccc2ccccc12)NCCc1ccccc1	?	·	?	-2.2	?	·
Cc1n[nH]c(=O)c2c(NC(=O)CSc3nc4ccccc4c(=O)n3CCCOC(C)C)oc(C)c12	?	3.1%	?	-3.7	?	26.1%
CCC(=O)NC(=S)Nc1ccc(NC(=O)c2ccc(C)c([N+](=O)[O-])c2)cc1	0.4	5.3%	?	-6.4	8.2µM*	-25.7%
CN(C)c1ccc(/C=C/c2ccc3ccccc3n2)cc1	27.5	2.82µM*	18.4µM*	-2.7	11.6µM*	3.98µM*
CN(C)c1ccc(N=Nc2ccccc2Br)cc1	17.6	?	-14.3%	2.9	-0.2%	8.91µM*
Cc1ccc(C(=O)Oc2cccc(C)c2C)cc1Br	·	·	·	4.1	·	·
CC(C)(C)C1(O)CCN2CC3c4ccccc4CCc4cccc(c43)C2C1 (stereo unspecified)	·	·	16.8µM*	·	23.7µM*	·
CCCCCCOC(=O)c1ccc(N)cc1	-28.4	-15.6%	-5.9%	0.9	0.8%	2.9%
COC(=O)c1ccc2nc(-c3ccc(F)cc3)c(Cc3cccc(F)c3)n2c1	0.0	·	-27.9%	4.9	-28.3%	·
COc1ccc(-c2ccc(C(=O)NCC(C)C)c3occc23)c(C)c1	?	·	?	-6.2	?	·
CN(C)/C=N/C(=S)Nc1ccc(Br)cc1F	-3.6	12.6µM*	-2.6%	-6.9	?	?
CCC(c1nc2ccccc2[nH]1)N(Cc1cccnc1)C(=O)c1cc(-c2ccccc2)on1 (stereo unspecified)	-12.2	·	?	-4.6	18.4µM*	·
O=C(CN1C(=O)c2ccccc2S1(=O)=O)c1ccc2c(c1)OCCCO2	19.4	0.708µM*	10.6%	-8.7	-2.7%	0.282µM*
Cc1ccc(C(=O)C(C)OC(=O)c2ccc(S(=O)(=O)N(C)C)cc2)cc1C (stereo unspecified)	·	·	·	-1.2	·	·
CCc1nc2ccc(C(=O)Nc3ccc4c(c3)OCC(=O)N4)cn2c1N(CC)Cc1cccc(Br)c1	0.0	·	18.4µM*	-4.9	-77.7%	·
O=C(c1ccc([N+](=O)[O-])o1)N1CCc2ccccc2C1	-28.3	6.9%	20.6µM*	0.3	14.6µM*	-29.7%
COc1ccc(NC(=O)c2cnn(-c3ccccc3)c2C)c(OC)c1	-5.3	-16.1%	-0.2%	-6.8	-6.4%	32.1%
